High-throughput results: PubChem, National Center for Advancing Translational Sciences (NCATS)
A selection: hits, their analogues and other compounds. The true share with any hit is near 2.9%.
KDM5B inh: Primary screen for KDM5B Histone Demethylases FDH-coupled qHTS; Lysine-specific demethylase 5B (Homo sapiens), Q9UGL1; KDM5B demethylase, FDH-coupled NADH fluorescence (FDH is formaldehyde dehydrogenase); Potency, µM (top dose mostly 57.7 µM), most hits filed as inhibitors; hit rate 2.6% among 220,000; AID 1347165, 2019; further: potency means the concentration at half of the fitted maximal effect; 0% is about no effect; nearly all actives have a fitted effect of over 70% in size
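KDM5BΔAP (200 nM final) in 50 mM HEPES pH 7.5, 0.01% Tween-20 was preincubated 10 min at RT with compound over a concentration range. Substrate mix (H3K4me3 12.5 µM, α-KG 25 µM, Fe²⁺, ascorbate, NAD⁺, FDH) was added, and NADH fluorescence change over 30 min gave dose-response curves.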
SNCA expr inh: Primary qHTS assay for inhibitors of alpha-synuclein gene (SNCA) expression. hit rate 0.17% among 140,000. Potency, µM (highest dose often 57.2 µM), inactives show at the top dose activity change, negative = inhibition, usual class: inhibitors. HEK-293 SNCA-luciferase knock-in, luminescence, 24 h;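 further: potency means the concentration at half of the fitted maximal effect; plate controls were DMSO cells for no effect and cell-free wells for full effect; nearly all actives have a fitted effect of over 45% in size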
SNCA viab count: GF-AFC viability counterscreen for inhibitors of alpha-synuclein gene (SNCA) expression | Potency, µM (titrated, usually from 57.1 µM), without a hit: top-dose activity change, negative = cytotoxicity, hits mostly cytotoxic | AID 1671193, 2021 | HEK-293-SNCA-luc viability, GF-AFC fluorescence, 24 h | hit rate 0.12% among 150,000;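 further: potency means the concentration at half of the fitted maximal effect; 0% = DMSO-treated cells and -100% = medium-only wells without cells; nearly all actives have a fitted effect of over 30% in size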
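Cytotoxicity counterscreen: after 24 h compound treatment of genome-edited SNCA-luciferase HEK-293 cells, live-cell protease substrate GF-AFC read by fluorescence after 30 min; activity scaled between DMSO (0%) and medium-only (-100%), curves Hill-fitted.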
IP6K1 inhibitor: Primary qHTS assay for small molecule inhibitors of Inositol hexaphosphate kinase 1 (IP6K1); Inositol hexakisphosphate kinase 1 (Homo sapiens), Q92551; IP6K1 kinase, ADP-Glo luminescence, 2 h; hits give low values; activity change, % (series mostly up to about 58 µM); hit rate 0.81% among 140,000; AID 1645851, 2021; in the data active means activity change below about -25%; further: on the % scale 0 is the no-effect control and ±100 the full control effect
Target sequence (Q92551 whole entry, looked up): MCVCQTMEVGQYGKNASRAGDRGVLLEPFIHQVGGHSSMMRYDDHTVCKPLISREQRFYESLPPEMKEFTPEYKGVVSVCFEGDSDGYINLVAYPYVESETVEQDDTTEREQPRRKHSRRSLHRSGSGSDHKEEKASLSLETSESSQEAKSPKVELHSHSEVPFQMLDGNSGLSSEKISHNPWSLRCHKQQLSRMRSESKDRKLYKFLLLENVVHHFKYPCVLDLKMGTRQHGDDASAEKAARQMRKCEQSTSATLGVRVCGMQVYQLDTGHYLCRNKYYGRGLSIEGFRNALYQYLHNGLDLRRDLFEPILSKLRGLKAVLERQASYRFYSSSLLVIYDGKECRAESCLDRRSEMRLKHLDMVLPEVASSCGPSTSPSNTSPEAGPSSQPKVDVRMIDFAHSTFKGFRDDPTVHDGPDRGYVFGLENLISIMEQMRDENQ
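ADP-Glo luminescence measures ADP made by human IP6K1 during a 2 h RT reaction with ATP/IP6 (mix at 1.3 mM/130 uM); top library doses 57.5 and 19.1 uM final.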
IP6K1 conf: Confirmatory qHTS assay for small molecule inhibitors of Inositol hexaphosphate kinase 1 (IP6K1); shares compounds with IP6K1 inhibitor; Potency, µM (top dose mostly 49 µM), for the others: at the top dose activity change, negative = inhibition, usual class: inhibitors; hit rate 13% among 1,200; AID 1645852, 2021; recombinant IP6K1 kinase, ADP-Glo luminescence, 2 h; further: potency means the concentration at half of the fitted maximal effect; on the % scale 0 is the no-effect control and ±100 the full control effect; nearly all actives have a fitted effect of over 65% in size
Numbers without * were called inactive; i = inactive; ? = inconclusive; nt = not tested or not shown; [ ] = dose if it differs, or a comment. Unless noted, the call rests on the fitted dose curve; in most records, active means well fitted curve in the direction sought with a large enough effect; inconclusive means small, poorly fitted or top-dose-only effect, or another doubt; inactive means no such curve, though single readings can be large; an effect the other way counts as inactive or inconclusive.

SMILES	KDM5B inh	SNCA expr inh	SNCA viab count	IP6K1 inhibitor	IP6K1 conf
N#Cc1nn(-c2c(Cl)cc(C(F)(F)F)cc2Cl)c(N)c1S(=O)C(F)(F)F (stereo not given)	nt	23.1%[25.6 µM]	-24.1%[23.9 µM]	-41.4*	?
COc1cc2c(cc1OCC1CC1)NC(=O)C21CCN(c2ncc(F)cn2)CC1	i	-25.0%[87.6 µM]	-1.4%[87.6 µM]	-24.3	nt
CCC(CC)c1cc([C@H]2CN3CC[C@H]2C[C@@H]3COC(=O)Nc2ccc(C(C)(C)C)cc2)nc(-c2ccncc2)n1	i	?	?	8.1	nt
COc1cc2c(cc1OCc1ccccc1)NC(=O)C21CCN(Cc2nccs2)CC1	i	34.8%[87.6 µM]	-17.2%[87.6 µM]	-33.4*	?
CCN(CC)C[C@H]1CN2CC[C@H]1C[C@@H]2CNC(=O)Nc1ccccc1	i	-3.6%[87.6 µM]	-1.7%[87.6 µM]	7.7	nt
N=c1c2c(-c3ccccc3)c(-c3ccccc3)n(Cc3ccccc3)c2ncn1C1CCC(O)CC1 (stereo not given)	nt	?	-0.9%	nt	-9.6%[115 µM]
